In PubChem BioAssay (NCI) one finds growth data, which are given here for 37 compounds.

Values joined by “and” are separate entries in the source; they are usually repeats but may differ in a detail not shown here. Identical values can stand only once. Compounds without any hit were thinned out: in the full panel of roughly 83,000, 20% have a hit.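 Interpretation: 100, growth as untreated; towards 0, rising growth inhibition; 0, no net growth; 0 to -100, cell death. Compounds scoring below 10 were considered active.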 A number with no mark means an inactive call. Active and inactive are the calls of the source.

The test system of this assay is RPMI-8226 leukemia. In words: NCI-60 one-dose screen, 48 h (100 = growth as untreated, 0 = no growth, -100 = all killed). The note with it: 10 µM unless noted.
For `CCCCn1c(=O)c(C(=O)NCc2ccccc2Cl)c(O)c2ccccc21`, the growth is 40.1%.

For the compound `O=C(NCCCN1CC1)Nc1cccc2ccccc12`, the growth was 100% and 88.4%.

On to `Oc1cc(N2CC2)c(O)cc1N1CC1`, for which the growth is 2.53% (active).

`CC12CCC3C4CCC(=O)C=C4CCC3C1CC1CC(=O)OC12` (configuration not stated): the growth was 94.3%.

As for `CCOP(=O)(OCC)C(=O)N(CC)CC`, the growth was 89.2%.

As for `C#Cc1cccc(Nc2nc(Cl)nc3cc(NC(=O)CF)ccc23)c1`, the growth was 103%.

On to `CC[C@H](C)[C@H](NC(=O)[C@H]1CCCCN1C)C(=O)N(C)[C@H](C(=O)NC12CC(C(=O)N[C@@H](Cc3ccccc3)C[C@H](C)C(=O)OC)(C1)C2)C(C)C`, for which the growth was 108%.

Consider `CN1CCC2(CC1)C(C#N)C(=O)NC(=O)C2C#N` (configuration not stated), for which the growth was 109%.

On to `CC12CCC3C(CCC4CC(O)CCC43C)C1CCC2=O` (configuration not stated), for which the growth was 100%.

For `C=CC[PH+](c1ccccc1)c1ccccc1.C=CC[PH+](c1ccccc1)c1ccccc1.[Pt+2].[S-]c1nc2ccccc2[nH]1.[S-]c1nc2ccccc2[nH]1`, the growth is -19.1% (active).

For the compound `Cc1cc[c-]cc1.Fc1c[c-]c(-c2ccccn2)c(F)c1.[Pt+2].c1ccc([PH+](c2ccccc2)c2ccccn2)cc1`, the growth is 15.9%.

As for `C=C[Se]CC(=O)/C=C/c1ccccc1`, the growth is 93.2%.

With `CCCCCCCCCCCCCCCCCC1OCC(COC(=O)O[C@@H](C(=O)O[C@H]2C[C@@]3(O)[C@@H](OC(=O)c4ccccc4)[C@@H]4[C@]5(OC(C)=O)CO[C@@H]5C[C@H](O)[C@@]4(C)C(=O)[C@H](OC(C)=O)C(=C2C)C3(C)C)[C@@H](NC(=O)c2ccccc2)c2ccccc2)O1` (some centres not stated), the growth is 4.08% (active).

For `CC1(C)C=Cc2c(ccc3c2[N+]([O-])=C2C3=C[C@@]34NC(=O)[C@]5(CCCN5C3=O)C[C@@H]4C2(C)C)O1`, the growth is 24.6%.

For the compound `O=C(O)C1C(C(=O)O)C2(Cl)C(Cl)=C(Cl)C1(Cl)C2(Cl)Cl` (configuration not stated), the growth was 94% and 115%.

With `CNC(=O)O/N=C(\SC)C(=O)N(C)C`, the growth is 86%.

`C[C@]12CCc3sc(Nc4ccc(F)cc4F)nc3C1=CC[C@@H]1[C@@H]2CC[C@]2(C)C(=O)CC[C@@H]12`: the growth is -20.8% (active).

Regarding `N#CC(C#N)=C(C#N)C#N`, the growth was 101%.

For `N#CCC(=O)c1ccccc1`, the growth is 108%.

Take `O=C(O)c1ccc(=O)[nH]c1`: the growth was 103% and 96.5%.

In the case of `CC[C@H](C)[C@H](NC(=O)CN(C)C)C(=O)N(C)[C@H](C[C@@H](OC(C)=O)c1nc(C(=O)NC23C4C5C2C2C3C4C52C(=O)OC)cs1)C(C)C` (some centres not stated), the growth is 20.1%.

Consider `CNC(=O)Oc1ccc(Cl)cc1SSc1cc(Cl)ccc1OC(=O)NC`, for which the growth is 48.1%.

Consider `CC(=O)OC1CC2(O)C(CCC3(C)C(c4ccc(=O)oc4)CCC32O)C2(C)CCC(OC3OC(CO)C(O)C(O)C3O)C=C12` (configuration not stated), for which the growth was -23.3% (active).

In the case of `Oc1ccc(O)c(Cl)c1`, the growth is 28.5% and 91.1%.

With `CC(=O)Nc1nc2c(s1)C1=CC[C@H]3[C@@H]4CC[C@H](OC(C)=O)[C@@]4(C)CC[C@@H]3[C@@]1(C)CC2`, the growth is 30.8%.

As for `O=C(O)C(F)F`, the growth is 114%.

As to `CC[C@H](C)[C@H](NC(=O)C12CC(NC)(C1)C2)C(=O)N(C)[C@H](C[C@@H](OC(C)=O)c1nc(C(=O)N[C@@H](Cc2ccccc2)C[C@H](C)C(=O)OC)cs1)C(C)C`, the growth is 26.3%.

As to `NC(=O)Oc1cc(OC(N)=O)cc(N(CCCl)CCCl)c1`, the growth was 59.7%.

Consider `CC[PH+](CC)CC.O=COC1OC([S-])C(OC=O)C(OC=O)C1OC=O.[Au+]` (configuration not stated), for which the growth is -27.2% (active).

Take `CCOC(=O)c1ccccc1C(=O)OCC`: the growth was 88.1%.

Take `C[C@@H]1C/C=C\C(=O)O[C@H](/C=C/C#C/C=C/C(C)(C)[C@@H](O)c2cccc(O)c2Br)[C@@H](C)/C=C/[C@H](C)C[C@H](OC(N)=O)C1`: the growth is 11.3%.

Turning to `Cc1c(C)c(N)c(C)c(C)c1N`, the growth was 98.7%.

As to `Nc1ccc(P(=O)(O)O)cc1`, the growth was 97.8% and 104%.

Consider `OCCN=Cc1c[nH]c2ccccc12`, for which the growth was 120%.

Consider `S=P(SP(=S)(c1ccccc1)c1ccccc1)(c1ccccc1)c1ccccc1`, for which the growth is 87.7%.

On to `CN1CCc2cc3c(cc2C1O)OCO3` (configuration not stated), for which the growth was 94.4%.

Consider `Cc1cc(NC(=O)NCCCOc2ccc(N3C(N)=NC(N)=NC3(C)C)cc2Cl)ccc1S(=O)(=O)F`, for which the growth was 36.6%.
